In PubChem BioAssay (Tox21):
Results filed as inconclusive are left out. Activity calls are given as the source filed them. Unless noted, calls come from the whole dose curve; as a rule, active = well fitted curve in the direction sought with a large enough effect in the repeat runs; inconclusive = weak or mixed curves; inactive = no such curve, though single readings can be large; an effect the other way counts as inactive or inconclusive.

Assays:
[1] = A CellTox Green Cytotoxicity Assay to monitor cytotoxicity in HepG2 cells - 40 hour (AID 1224879); conditions: CellTox Green fluorescence; series mostly up to 76.8 µM; note: nearly all actives have a fitted effect of over 40% in size
Summary of the method: (§1)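 Real-time cytotoxicity: fluorescence of a cell-impermeant cyanine dye binding DNA of dead HepG2 cells, measured repeatedly (0–40 h) during compound exposure at 37 C. Cells seeded 600/well with reagent, dosed after 5 h.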

[2] = qHTS RealTime-Glo MT Cell Viability Assay in HEK293 cells - 0 hour (AID 1224880); conditions: RealTime-Glo luminescence; series mostly up to 76.8 µM; note: top concentration of the series differs between compounds; nearly all actives have a fitted effect of over 45% in size
Summary of the method: (§2)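 Luminescence, which tracks viable cell number through reduction of the prosubstrate to a NanoLuc substrate, was read over continuous 37 C culture. Cells (600/well) were premixed with reagent and rested 5 h before 23 nL of compound in DMSO was pinned.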

[3] = A CellTox Green Cytotoxicity Assay to monitor cytotoxicity in HEK293 cells - 32 hour (AID 1224881); conditions: CellTox Green fluorescence; series mostly up to 76.8 µM; note: nearly all actives have a fitted effect of over 40% in size
Summary of the method: (§3)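 Fluorescence from a DNA-binding dye excluded by viable cells was measured repeatedly in the same HEK293 wells (600 cells/well) during continuous compound exposure at 37 C. Each assay gives one read point: 0, 8, 16, 24, 32 or 40 h.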

[4] = A CellTox Green Cytotoxicity Assay to monitor cytotoxicity in HepG2 cells - 0 hour (AID 1224882); conditions: CellTox Green fluorescence; series mostly up to 76.8 µM; note: nearly all actives have a fitted effect of over 35% in size
Summary of the method: as §1

[5] = A CellTox Green Cytotoxicity Assay to monitor cytotoxicity in HepG2 cells - 32 hour (AID 1224883); conditions: CellTox Green fluorescence; series mostly up to 76.8 µM; note: nearly all actives have a fitted effect of over 50% in size
Summary of the method: as §1

[6] = A CellTox Green Cytotoxicity Assay to monitor cytotoxicity in HEK293 cells - 8 hour (AID 1224884); conditions: CellTox Green fluorescence; series mostly up to 76.8 µM; note: nearly all actives have a fitted effect of over 35% in size
Summary of the method: as §3

[7] = qHTS RealTime-Glo MT Cell Viability Assay in HepG2 cells - 16 hour (AID 1224885); conditions: RealTime-Glo luminescence; series mostly up to 76.8 µM; note: nearly all actives have a fitted effect of over 50% in size
Summary of the method: (§4)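 Tox21 10K library screened in qHTS format on HepG2 cells carrying RealTime-Glo reagents. Compounds were added after a 5 h preincubation, and the luminescent signal from continuous culture was measured repeatedly during 40 h treatment.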

[8] = qHTS RealTime-Glo MT Cell Viability Assay in HEK293 cells - 24 hour (AID 1224886); conditions: RealTime-Glo luminescence; series mostly up to 76.8 µM; note: top concentration of the series differs between compounds; nearly all actives have a fitted effect of over 50% in size
Summary of the method: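 Luminescence generated by NanoLuc from substrate produced by living HEK293 cells served as the viability signal. Each value reflects the reading at its stated time point during continuous 40 h compound exposure at 37 C.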

[9] = qHTS RealTime-Glo MT Cell Viability Assay in HEK293 cells - 8 hour (AID 1224887); conditions: RealTime-Glo luminescence; series mostly up to 76.8 µM; note: top concentration of the series differs between compounds; nearly all actives have a fitted effect of over 50% in size
Summary of the method: as §2

[10] = A CellTox Green Cytotoxicity Assay to monitor cytotoxicity in HEK293 cells - 16 hour (AID 1224888); conditions: CellTox Green fluorescence; series mostly up to 76.8 µM; note: nearly all actives have a fitted effect of over 35% in size
Summary of the method: as §3

[11] = qHTS RealTime-Glo MT Cell Viability Assay in HepG2 cells - 0 hour (AID 1224889); conditions: RealTime-Glo luminescence; series mostly up to 76.8 µM; note: nearly all actives have a fitted effect of over 50% in size
Summary of the method: as §4

[12] = A CellTox Green Cytotoxicity Assay to monitor cytotoxicity in HepG2 cells - 8 hour (AID 1224890); conditions: CellTox Green fluorescence; series mostly up to 76.8 µM; note: nearly all actives have a fitted effect of over 45% in size
Summary of the method: as §1

[13] = qHTS assay to identify small molecule antagonists of the estrogen receptor alpha (ER-alpha) signaling pathway using the BG1 cell line in the presence of 0.1 nM 17-beta-estradiol - cell viability counter screen (AID 1259241); conditions: VM7Luc4E2 (BG1) viability, CellTiter-Fluor protease, 22 h, 0.1 nM estradiol agonist added; series mostly up to 92.4 µM; note: nearly all actives have a fitted effect of over 40% in size
Summary of the method: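 VM7Luc4E2 cells (endogenous ER-alpha, 4×ERE-luciferase), hormone-starved 5 days in charcoal-stripped FBS, were treated with compounds plus 0.1 nM 17beta-estradiol for 22 hr at 37C; viability read in same wells as CellTiter-Fluor live-cell protease fluorescence.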

[14] = qHTS assay to identify small molecule antagonists of the androgen receptor (AR) signaling pathway using the MDA cell line in the presence of 0.5 nM R1881 - cell viability counter screen (AID 1259242); conditions: MDA-kb2 viability, CellTiter-Fluor protease fluorescence, 16 h; series mostly up to 92.4 µM; note: nearly all actives have a fitted effect of over 45% in size
Summary of the method: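 Live-cell protease activity was measured by CellTiter-Fluor fluorescence after 30 min. Before that, MDA-kb2 MMTV-luciferase cells had 16 hr at 37C without CO2, exposed to test compounds and 0.5 nM R1881 final.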

[15] = qHTS assay to identify small molecule HDAC inhibitors (AID 1259364); conditions: HCT-116 HDAC-Glo I/II luminescence, 2 h; series mostly up to 92.4 µM; note: top concentration of the series differs between compounds; nearly all actives have a fitted effect of over 45% in size
Summary of the method: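 Luminescence read after 30 min room-temperature HDAC-Glo incubation measures cellular class I/II HDAC activity. Compounds were applied for 2 hr at 37 C to HCT-116 wild-type cells seeded the day before.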

[16] = qHTS assay to identify small molecule HDAC inhibitors - cell viability counter screen (AID 1259365); conditions: HCT-116 viability, CellTiter-Glo ATP luminescence, 2 h; series mostly up to 92.4 µM; note: nearly all actives have a fitted effect of over 50% in size
Summary of the method: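 Wild-type HCT-116 cells were seeded at 1,500 per well, incubated overnight at 37 C, then exposed to compounds in DMSO for 2hr. Viability was read by CellTiter-Glo luminescence after 30min at room temperature.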

[17] = target: Androgen receptor (Homo sapiens) (UniProt P10275); assay: qHTS assay to identify small molecule antagonists of the androgen receptor (AR) signaling pathway using the MDA cell line in the presence of 0.5 nM R1881 (AID 1259243); conditions: MDA-kb2 MMTV-luciferase, R1881 0.5 nM, 16 h; series mostly up to 92.4 µM; note: nearly all actives have a fitted effect of over 50% in size
Summary of the method: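 Luminescent reporter readout (ONE-Glo, 30 min, room temperature) after 16 hr co-treatment of MDA-kb2 cells with test compounds and 0.5 nM R1881 final, at 37C without CO2. The MMTV-driven luciferase responds to both AR and GR.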

[18] = target: Estrogen receptor (Homo sapiens) (UniProt P03372); assay: qHTS assay to identify small molecule antagonists of the estrogen receptor alpha (ER-alpha) signaling pathway using the BG1 cell line in the presence of 0.1 nM 17-beta-estradiol (AID 1259244); conditions: VM7Luc4E2 (BG1) ERE-luciferase, antagonist mode, 0.1 nM E2, 22 h; series mostly up to 92.4 µM; note: nearly all actives have a fitted effect of over 50% in size
Summary of the method: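 Luciferase luminescence (ONE-Glo, 30 min at room temperature) was read after 22 hr at 37C exposure to compounds plus 17beta-estradiol at 0.1 nM final. Cells were VM7Luc4E2 with endogenous ER-alpha and an ERE-driven luciferase, pre-cultured 5 days in hormone-depleted medium.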

[19] = qHTS assay to identify small molecule phospholipidosis (PLD) inducers (AID 1259344; active = well fitted curve in the direction sought with a large enough effect; an effect the other way counts as inactive or inconclusive); conditions: HepG2 phospholipidosis, LipidTOX Red imaging, 24 h; series mostly up to 38.3 µM
Summary of the method: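 Phospholipid accumulation was scored by imaging: fixed, Hoechst-counterstained HepG2 cells stained with LipidTOX Red after 24 h compound exposure at 37 C. Read-outs were pit count and pit intensity per well or per cell, with amiodarone and DMSO controls.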
% is set by controls: 0 for no effect and ±100 for the full control effect.

Sequence of Androgen receptor (Homo sapiens) (P10275 whole entry, looked up): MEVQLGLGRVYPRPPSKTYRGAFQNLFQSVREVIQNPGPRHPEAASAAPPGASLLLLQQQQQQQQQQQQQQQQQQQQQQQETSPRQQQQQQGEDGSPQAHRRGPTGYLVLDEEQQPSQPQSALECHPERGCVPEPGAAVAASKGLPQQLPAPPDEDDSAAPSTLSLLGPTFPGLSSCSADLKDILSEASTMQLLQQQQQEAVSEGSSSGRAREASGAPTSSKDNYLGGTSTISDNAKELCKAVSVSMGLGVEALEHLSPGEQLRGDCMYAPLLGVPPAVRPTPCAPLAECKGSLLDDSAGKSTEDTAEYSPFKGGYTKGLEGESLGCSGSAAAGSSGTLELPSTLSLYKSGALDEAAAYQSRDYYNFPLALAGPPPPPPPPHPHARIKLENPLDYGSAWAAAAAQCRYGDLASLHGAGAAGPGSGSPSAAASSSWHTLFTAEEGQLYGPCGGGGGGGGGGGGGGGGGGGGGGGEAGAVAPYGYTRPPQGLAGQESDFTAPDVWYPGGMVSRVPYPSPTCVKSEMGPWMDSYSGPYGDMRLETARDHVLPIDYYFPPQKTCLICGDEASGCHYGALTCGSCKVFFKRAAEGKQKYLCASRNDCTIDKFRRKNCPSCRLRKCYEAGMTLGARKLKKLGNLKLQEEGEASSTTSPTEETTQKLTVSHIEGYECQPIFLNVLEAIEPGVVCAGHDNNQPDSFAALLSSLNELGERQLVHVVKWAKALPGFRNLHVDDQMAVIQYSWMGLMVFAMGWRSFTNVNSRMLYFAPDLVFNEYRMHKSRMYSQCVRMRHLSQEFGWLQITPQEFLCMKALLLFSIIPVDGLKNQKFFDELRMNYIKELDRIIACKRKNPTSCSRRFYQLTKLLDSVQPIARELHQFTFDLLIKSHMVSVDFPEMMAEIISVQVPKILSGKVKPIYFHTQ
Sequence of Estrogen receptor (Homo sapiens) (P03372 whole entry, looked up): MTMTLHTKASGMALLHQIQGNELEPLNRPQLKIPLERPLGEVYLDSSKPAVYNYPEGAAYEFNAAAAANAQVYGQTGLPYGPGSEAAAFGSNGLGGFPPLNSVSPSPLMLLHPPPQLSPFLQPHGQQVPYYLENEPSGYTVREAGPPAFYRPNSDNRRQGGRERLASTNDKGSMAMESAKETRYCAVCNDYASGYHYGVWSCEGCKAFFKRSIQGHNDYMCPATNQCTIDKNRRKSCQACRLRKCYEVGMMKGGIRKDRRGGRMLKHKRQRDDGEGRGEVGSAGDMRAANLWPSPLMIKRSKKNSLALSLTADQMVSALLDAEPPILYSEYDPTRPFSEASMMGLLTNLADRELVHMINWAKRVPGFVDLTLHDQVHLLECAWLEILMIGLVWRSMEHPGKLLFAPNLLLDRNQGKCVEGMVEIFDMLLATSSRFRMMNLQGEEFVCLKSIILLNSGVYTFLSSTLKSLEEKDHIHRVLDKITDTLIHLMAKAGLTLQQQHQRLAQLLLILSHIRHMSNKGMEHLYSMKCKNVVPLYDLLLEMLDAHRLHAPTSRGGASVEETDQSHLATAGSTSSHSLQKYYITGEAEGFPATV

CC[N+](C)(CC)CC
inactive: Potency [1] | Potency [2] | Potency [3] | Potency [4] | Potency [5] | Potency [6] | outcome [7] | outcome [8] | outcome [9] | Potency [10] | Potency [11] | Potency [12] | outcome [13] | outcome [14] | Potency [15]

C=CCCCCCCCCCCCCCC
inactive: cytotoxicity increase [1] -1.48% [at 15.8 µM] | activity change, negative = cytotoxicity [2] -0.897% [at 15.8 µM] | cytotoxicity increase [3] -0.422% [at 15.8 µM] | cytotoxicity [4] 7.56% [at 15.8 µM] | cytotoxicity increase [5] -0.009% [at 15.8 µM] | cytotoxicity increase [6] 2.81% [at 15.8 µM] | activity change, negative = cytotoxic [7] -0.802% [at 15.8 µM] | activity change, negative = cytotoxicity [8] -1.45% [at 15.8 µM] | activity change, negative = cytotoxicity [9] -3.89% [at 15.8 µM] | activity change [10] -0.657% [at 15.8 µM, hits give high values] | activity change, negative = cytotoxicity [11] 10.7% [at 15.8 µM] | cytotoxicity increase [12] 8.14% [at 15.8 µM] | activity change, negative = cytotoxicity [13] 0.733% [at 19 µM] | viability change, negative = cytotoxic [14] 1.94% [at 19 µM] | activity change, negative = cytotoxicity [16] 1.69% [at 19 µM]

CCCCCCCCC1CO1 (configuration not stated)
inactive: Potency [1] | Potency [2] | Potency [3] | Potency [4] | Potency [5] | Potency [6] | outcome [7] | outcome [8] | outcome [9] | Potency [10] | Potency [11] | outcome [13] | outcome [14] | Potency [17] | outcome [16]

CC/C=C\CCOC(=O)c1ccccc1
inactive: Potency [4] | Potency [6] | outcome [7] | outcome [8] | Potency [10] | Potency [11] | Potency [12] | outcome [13] | outcome [14] | Potency [17] | outcome [16]

C=CCn1cc[n+](C)c1
inactive: Potency [1] | Potency [2] | Potency [3] | Potency [4] | Potency [5] | Potency [6] | outcome [7] | outcome [9] | Potency [10] | Potency [11] | Potency [12] | outcome [13] | outcome [14] | outcome [18] | outcome [16]

CCO[Si](CC(C)C)(OCC)OCC
inactive: Potency [2] | Potency [3] | Potency [4] | Potency [6] | outcome [7] | outcome [9] | Potency [10] | Potency [11] | outcome [13] | outcome [14] | Potency [15]

CCCCCCCC(=O)N(C)C
inactive: Potency [2] | Potency [3] | Potency [4] | Potency [6] | outcome [7] | outcome [8] | outcome [9] | Potency [10] | Potency [11] | outcome [13] | outcome [14] | outcome [18] | Potency [15] | outcome [16]

CN(C)CCCN(C)C
inactive: activity change, negative = cytotoxicity [2] -1.25% [at 6.97 µM] | cytotoxicity increase [3] -0.385% [at 6.97 µM] | cytotoxicity [4] -10.6% [at 6.97 µM] | cytotoxicity increase [6] -3.24% [at 6.97 µM] | activity change, negative = cytotoxic [7] 0.141% [at 6.97 µM] | activity change, negative = cytotoxicity [8] 3.07% [at 6.97 µM] | activity change, negative = cytotoxicity [9] -0.912% [at 6.97 µM] | activity change [10] -1.52% [at 6.97 µM, hits give high values] | activity change, negative = cytotoxicity [11] -4.9% [at 6.97 µM] | activity change, negative = cytotoxicity [13] -1.36% [at 8.39 µM] | viability change, negative = cytotoxic [14] 2.3% [at 8.39 µM] | activity change, negative = inhibition [18] -10.8% [at 8.39 µM] | activity change, negative = inhibition [15] 2.55% [at 8.39 µM] | activity change, negative = cytotoxicity [16] 1.58% [at 8.39 µM]

Nc1cc(S(=O)(=O)O)ccc1O
inactive: Potency [1] | Potency [3] | Potency [4] | Potency [5] | Potency [6] | outcome [7] | outcome [8] | outcome [9] | Potency [10] | Potency [11] | Potency [12] | outcome [13] | outcome [14] | Potency [17] | outcome [18] | outcome [16]

CC(C)OCCO
inactive: Potency [2] | Potency [3] | Potency [4] | Potency [5] | Potency [6] | outcome [7] | outcome [8] | outcome [9] | Potency [10] | Potency [11] | outcome [13] | outcome [14] | Potency [15] | outcome [16]

NC[C@H]1O[C@H](O[C@H]2[C@H](O)[C@@H](O[C@H]3O[C@H](CO)[C@@H](O)[C@H](N)[C@H]3O)[C@H](N)C[C@@H]2N)[C@H](N)[C@@H](O)[C@@H]1O
inactive: cytotoxicity increase [1] -4.11% [at 15.8 µM] | activity change, negative = cytotoxicity [2] -0.44% [at 15.8 µM] | cytotoxicity increase [3] -0.0128% [at 15.8 µM] | cytotoxicity [4] 1.75% [at 15.8 µM] | cytotoxicity increase [5] -2.59% [at 15.8 µM] | cytotoxicity increase [6] 1.34% [at 15.8 µM] | activity change, negative = cytotoxic [7] 3.1% [at 15.8 µM] | activity change, negative = cytotoxicity [8] 5.12% [at 15.8 µM] | activity change, negative = cytotoxicity [9] 14.7% [at 15.8 µM] | activity change [10] 2% [at 15.8 µM, hits give high values] | activity change, negative = cytotoxicity [11] 5.28% [at 15.8 µM] | cytotoxicity increase [12] 0.922% [at 15.8 µM] | activity change, negative = cytotoxicity [13] 2.9% [at 19 µM] | viability change, negative = cytotoxic [14] -0.928% [at 19 µM] | Potency [19] | activity change, negative = cytotoxicity [16] -0.176% [at 19 µM]

CCCCCCC(=O)c1ccccc1
inactive: Potency [1] | Potency [2] | Potency [3] | Potency [4] | Potency [5] | Potency [6] | outcome [8] | outcome [9] | Potency [10] | Potency [11] | Potency [12] | outcome [13] | outcome [14] | Potency [15] | outcome [16]

CC(C)C(C)C
inactive: Potency [1] | Potency [2] | Potency [3] | Potency [4] | Potency [5] | Potency [6] | outcome [7] | outcome [8] | outcome [9] | Potency [10] | Potency [11] | Potency [12] | outcome [13] | outcome [14] | Potency [15] | outcome [16]
